The values below come from publication PMC7862700, “An all-to-all approach to the identification of sequence-specific readers for epigenetic DNA modifications on cytosine”.

Experiment in all cases: DAPPL (digital affinity profiling via proximity ligation, sequencing); 10 mM Tris-HCl pH 7.5, 50 mM NaCl, 1 mM DTT, 4% glycerol, room temperature, 30 min; GST-TFs on glutathione beads, 16-mer random dsDNA library, 0.1% formaldehyde crosslink after washing; high values mean tight binding
One assay addresses T1, FEV (Homo sapiens, UniProt Q99581 1-238).
T1 sequence: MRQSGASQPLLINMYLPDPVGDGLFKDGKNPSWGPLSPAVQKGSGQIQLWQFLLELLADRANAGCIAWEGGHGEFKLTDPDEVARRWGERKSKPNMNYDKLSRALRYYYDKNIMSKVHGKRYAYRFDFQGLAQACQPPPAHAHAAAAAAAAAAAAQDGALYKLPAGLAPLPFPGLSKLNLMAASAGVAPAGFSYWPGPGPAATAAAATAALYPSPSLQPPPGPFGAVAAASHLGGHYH
Conditions: protein: recombinant; tags: N-terminal GST; dsDNA, one strand shown. Put shortly:
(§1)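 Binding signal is each hexamer's read frequency for a factor divided by its frequency in the tag-only sample. The factors were GST-fused human transcription factors from yeast, captured on glutathione beads, DNA-barcoded and pooled with that sample. Pools were incubated with 200 nmole of a random double-stranded 16-mer DNA library in Tris/NaCl/DTT/glycerol buffer at room temperature for 30 min, then washed, crosslinked with 0.1% formaldehyde, proximity-ligated with BsaI/T4 ligase (1 h, 37 °C), PCR-amplified and sequenced on an Illumina NextSeq500.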

The target of the next assay is ETV5 (Homo sapiens, UniProt P41161 1-510). Conditions: protein: recombinant; tags: N-terminal GST; dsDNA, one strand shown. In short, it runs like this: as §1
Sequence of ETV5 (P41161 whole entry): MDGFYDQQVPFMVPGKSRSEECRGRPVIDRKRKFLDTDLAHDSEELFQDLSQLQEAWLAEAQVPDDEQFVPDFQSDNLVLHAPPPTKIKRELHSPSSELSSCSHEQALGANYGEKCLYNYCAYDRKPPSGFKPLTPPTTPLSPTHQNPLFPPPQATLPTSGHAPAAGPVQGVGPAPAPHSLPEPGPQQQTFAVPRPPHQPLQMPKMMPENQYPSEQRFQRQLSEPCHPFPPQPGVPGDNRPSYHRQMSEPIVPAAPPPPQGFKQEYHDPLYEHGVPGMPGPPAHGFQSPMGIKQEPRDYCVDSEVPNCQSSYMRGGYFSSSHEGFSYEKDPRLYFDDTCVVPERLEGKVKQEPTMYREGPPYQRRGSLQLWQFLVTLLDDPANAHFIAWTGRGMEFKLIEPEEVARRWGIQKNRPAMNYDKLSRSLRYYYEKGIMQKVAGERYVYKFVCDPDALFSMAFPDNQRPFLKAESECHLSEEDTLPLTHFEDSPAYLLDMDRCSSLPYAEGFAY
For a further assay, the target named is HSF1 (Homo sapiens, UniProt Q00613 1-529). Conditions: protein: recombinant; tags: N-terminal GST; chain copies: 3; dsDNA, one strand shown. In short, it runs like this: as §1
Sequence of HSF1 (Q00613 whole entry): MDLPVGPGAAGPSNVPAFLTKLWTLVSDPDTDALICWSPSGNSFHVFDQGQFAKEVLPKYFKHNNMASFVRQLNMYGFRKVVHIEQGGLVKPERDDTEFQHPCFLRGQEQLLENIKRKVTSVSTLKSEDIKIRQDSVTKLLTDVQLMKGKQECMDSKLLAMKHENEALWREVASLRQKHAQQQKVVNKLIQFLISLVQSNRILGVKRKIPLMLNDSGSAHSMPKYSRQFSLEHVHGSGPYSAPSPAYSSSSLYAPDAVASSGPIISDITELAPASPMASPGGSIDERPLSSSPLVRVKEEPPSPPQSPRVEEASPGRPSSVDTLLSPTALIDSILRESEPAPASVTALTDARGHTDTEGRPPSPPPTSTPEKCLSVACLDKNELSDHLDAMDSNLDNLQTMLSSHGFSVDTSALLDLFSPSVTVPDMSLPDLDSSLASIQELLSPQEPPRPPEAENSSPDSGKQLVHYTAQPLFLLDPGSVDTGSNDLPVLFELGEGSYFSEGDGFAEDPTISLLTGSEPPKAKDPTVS
The next assay deals with T2, SPIC (Homo sapiens, UniProt Q8N5J4 1-248).
T2 sequence: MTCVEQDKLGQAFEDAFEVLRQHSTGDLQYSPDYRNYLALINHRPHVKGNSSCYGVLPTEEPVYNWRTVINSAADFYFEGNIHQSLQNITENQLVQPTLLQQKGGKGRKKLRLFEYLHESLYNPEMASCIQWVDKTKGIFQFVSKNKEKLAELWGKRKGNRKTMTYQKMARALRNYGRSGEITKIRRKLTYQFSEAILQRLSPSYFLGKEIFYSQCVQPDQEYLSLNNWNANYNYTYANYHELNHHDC
Conditions: protein: recombinant; tags: N-terminal GST; dsDNA, one strand shown. In short, it runs like this:
as §1

For a further assay, the target named is ELF4 (Homo sapiens, UniProt Q99607 1-663). Particulars: protein: recombinant; tags: N-terminal GST; dsDNA, one strand shown. In short, it runs like this: as §1
Sequence of ELF4 (Q99607 whole entry): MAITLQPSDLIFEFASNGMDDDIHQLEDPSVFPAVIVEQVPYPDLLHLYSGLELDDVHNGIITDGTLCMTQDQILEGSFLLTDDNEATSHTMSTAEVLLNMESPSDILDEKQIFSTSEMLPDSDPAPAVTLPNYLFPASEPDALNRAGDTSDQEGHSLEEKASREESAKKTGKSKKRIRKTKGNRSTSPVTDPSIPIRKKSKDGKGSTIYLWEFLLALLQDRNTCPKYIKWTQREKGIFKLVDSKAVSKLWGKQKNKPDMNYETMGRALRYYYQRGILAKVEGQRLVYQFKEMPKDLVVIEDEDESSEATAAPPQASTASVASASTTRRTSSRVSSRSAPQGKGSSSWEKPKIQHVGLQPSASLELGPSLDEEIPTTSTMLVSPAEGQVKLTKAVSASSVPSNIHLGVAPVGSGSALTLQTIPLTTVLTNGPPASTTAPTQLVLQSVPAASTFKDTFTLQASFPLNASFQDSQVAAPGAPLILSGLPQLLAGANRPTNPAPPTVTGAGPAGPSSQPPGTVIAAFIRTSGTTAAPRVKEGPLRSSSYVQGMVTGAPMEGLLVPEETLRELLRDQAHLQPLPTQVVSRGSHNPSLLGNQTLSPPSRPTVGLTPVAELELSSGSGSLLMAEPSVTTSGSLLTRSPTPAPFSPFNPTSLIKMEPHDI
Another assay concerns the target T3, ELK4 (Homo sapiens, UniProt P28324-2 1-405).
T3 sequence: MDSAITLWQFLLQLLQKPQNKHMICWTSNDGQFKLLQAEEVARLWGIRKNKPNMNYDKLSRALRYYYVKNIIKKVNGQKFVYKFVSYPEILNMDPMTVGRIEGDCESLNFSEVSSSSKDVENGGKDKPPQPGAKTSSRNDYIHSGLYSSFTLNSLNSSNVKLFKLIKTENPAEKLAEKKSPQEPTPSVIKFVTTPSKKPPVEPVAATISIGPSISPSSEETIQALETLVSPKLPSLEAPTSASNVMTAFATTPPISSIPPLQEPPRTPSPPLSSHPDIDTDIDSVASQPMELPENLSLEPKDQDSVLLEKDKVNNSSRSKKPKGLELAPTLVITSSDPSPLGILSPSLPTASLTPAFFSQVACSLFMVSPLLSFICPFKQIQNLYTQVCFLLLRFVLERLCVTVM
Particulars: protein: recombinant; tags: N-terminal GST; dsDNA, one strand shown. Put shortly:
as §1

The next assay deals with T4, ETV2 (Homo sapiens, UniProt O00321 1-342).
T4 sequence: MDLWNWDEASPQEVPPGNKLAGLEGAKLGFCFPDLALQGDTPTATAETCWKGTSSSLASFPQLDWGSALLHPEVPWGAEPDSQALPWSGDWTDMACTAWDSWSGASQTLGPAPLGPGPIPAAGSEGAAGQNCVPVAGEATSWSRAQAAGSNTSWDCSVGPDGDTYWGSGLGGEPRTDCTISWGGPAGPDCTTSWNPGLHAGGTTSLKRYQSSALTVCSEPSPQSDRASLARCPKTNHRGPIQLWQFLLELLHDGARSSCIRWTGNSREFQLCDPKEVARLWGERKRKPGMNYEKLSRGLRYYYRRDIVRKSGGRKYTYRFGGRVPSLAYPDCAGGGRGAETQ
Conditions: protein: recombinant; tags: N-terminal GST; dsDNA, one strand shown. Put shortly: as §1

The target in another assay is T5, ELF3 (Homo sapiens, UniProt P78545 1-371).
T5 sequence: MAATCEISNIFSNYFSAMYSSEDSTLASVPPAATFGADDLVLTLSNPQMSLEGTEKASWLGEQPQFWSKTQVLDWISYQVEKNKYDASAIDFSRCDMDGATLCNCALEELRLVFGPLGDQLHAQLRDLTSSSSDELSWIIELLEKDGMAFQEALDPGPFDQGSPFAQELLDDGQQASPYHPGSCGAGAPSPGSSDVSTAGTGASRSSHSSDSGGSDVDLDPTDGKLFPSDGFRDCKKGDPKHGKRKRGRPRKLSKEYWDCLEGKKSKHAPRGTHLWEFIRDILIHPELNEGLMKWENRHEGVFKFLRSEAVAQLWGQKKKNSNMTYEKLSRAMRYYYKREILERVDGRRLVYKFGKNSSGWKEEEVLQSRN
Particulars: protein: recombinant; tags: N-terminal GST; dsDNA, one strand shown. Put shortly: as §1

Another assay has as its target CRX (Homo sapiens, UniProt O43186 1-299). Particulars: protein: recombinant; tags: N-terminal GST; dsDNA, one strand shown. Put shortly:
as §1

The next assay deals with ETV1 (Homo sapiens, UniProt P50549 1-477). Particulars: protein: recombinant; tags: N-terminal GST; dsDNA, one strand shown. Put shortly:
as §1

In another assay the target is T6, ERF (Homo sapiens, UniProt P50548 1-548).
T6 sequence: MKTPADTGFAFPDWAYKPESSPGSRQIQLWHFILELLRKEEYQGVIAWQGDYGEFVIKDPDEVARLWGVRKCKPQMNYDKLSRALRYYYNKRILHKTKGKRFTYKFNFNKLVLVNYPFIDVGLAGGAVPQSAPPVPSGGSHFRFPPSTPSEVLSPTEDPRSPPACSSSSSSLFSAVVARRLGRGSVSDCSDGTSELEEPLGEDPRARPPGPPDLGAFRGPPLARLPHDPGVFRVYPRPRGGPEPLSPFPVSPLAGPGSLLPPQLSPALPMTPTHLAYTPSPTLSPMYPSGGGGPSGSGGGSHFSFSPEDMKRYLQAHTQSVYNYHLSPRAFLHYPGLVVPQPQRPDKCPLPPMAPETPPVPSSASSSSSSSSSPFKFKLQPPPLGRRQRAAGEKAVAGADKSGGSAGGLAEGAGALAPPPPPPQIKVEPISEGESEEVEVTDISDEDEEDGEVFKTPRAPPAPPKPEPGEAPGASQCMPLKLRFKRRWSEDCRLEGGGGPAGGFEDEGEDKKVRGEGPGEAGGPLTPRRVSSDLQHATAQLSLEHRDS
Conditions: protein: recombinant; tags: N-terminal GST; dsDNA, one strand shown. Put shortly: as §1

In the next assay the target is T7, ETV3L (Homo sapiens, UniProt Q6ZN32 1-361).
T7 sequence: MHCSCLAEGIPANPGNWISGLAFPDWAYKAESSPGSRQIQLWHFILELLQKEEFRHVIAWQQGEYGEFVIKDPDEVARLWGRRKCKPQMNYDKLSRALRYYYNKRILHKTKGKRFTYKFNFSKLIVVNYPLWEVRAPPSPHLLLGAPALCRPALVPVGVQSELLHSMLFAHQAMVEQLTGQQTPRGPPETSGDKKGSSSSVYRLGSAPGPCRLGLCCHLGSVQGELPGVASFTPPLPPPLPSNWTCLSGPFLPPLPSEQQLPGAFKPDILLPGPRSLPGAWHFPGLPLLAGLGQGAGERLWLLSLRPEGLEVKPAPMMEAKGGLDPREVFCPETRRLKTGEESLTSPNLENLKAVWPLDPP
Particulars: protein: recombinant; tags: N-terminal GST; dsDNA, one strand shown. Put shortly:
as §1

The next assay concerns the target T8, ETS2 (Homo sapiens, UniProt P15036 1-469).
T8 sequence: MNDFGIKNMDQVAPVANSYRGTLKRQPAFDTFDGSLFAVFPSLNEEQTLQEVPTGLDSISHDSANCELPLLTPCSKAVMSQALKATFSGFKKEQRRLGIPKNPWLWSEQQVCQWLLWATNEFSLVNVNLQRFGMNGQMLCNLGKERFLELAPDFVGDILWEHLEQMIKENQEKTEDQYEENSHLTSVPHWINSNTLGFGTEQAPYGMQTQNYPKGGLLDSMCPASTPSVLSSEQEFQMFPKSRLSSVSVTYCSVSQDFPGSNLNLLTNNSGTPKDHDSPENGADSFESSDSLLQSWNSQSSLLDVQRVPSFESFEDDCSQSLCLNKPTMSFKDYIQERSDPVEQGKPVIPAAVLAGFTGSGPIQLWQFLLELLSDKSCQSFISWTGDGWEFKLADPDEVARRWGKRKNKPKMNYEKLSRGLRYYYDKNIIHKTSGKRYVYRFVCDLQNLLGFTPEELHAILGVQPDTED
Particulars: protein: recombinant; tags: N-terminal GST; dsDNA, one strand shown. Put shortly: as §1

In a further assay the target is T9, SPDEF (Homo sapiens, UniProt O95238 1-335).
T9 sequence: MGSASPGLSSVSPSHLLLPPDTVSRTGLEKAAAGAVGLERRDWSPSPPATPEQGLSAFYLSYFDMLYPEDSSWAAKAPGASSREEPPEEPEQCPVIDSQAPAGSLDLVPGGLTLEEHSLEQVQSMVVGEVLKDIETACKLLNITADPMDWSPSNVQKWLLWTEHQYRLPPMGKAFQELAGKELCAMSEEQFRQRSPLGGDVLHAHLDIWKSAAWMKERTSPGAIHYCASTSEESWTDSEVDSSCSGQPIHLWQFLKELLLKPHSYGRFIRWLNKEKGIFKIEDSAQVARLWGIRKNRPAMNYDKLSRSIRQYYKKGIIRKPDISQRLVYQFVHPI
Conditions: protein: recombinant; tags: N-terminal GST; dsDNA, one strand shown. In short, it runs like this:
as §1

In the next assay the target is T10, ETV7 (Homo sapiens, UniProt Q9Y603 1-341).
T10 sequence: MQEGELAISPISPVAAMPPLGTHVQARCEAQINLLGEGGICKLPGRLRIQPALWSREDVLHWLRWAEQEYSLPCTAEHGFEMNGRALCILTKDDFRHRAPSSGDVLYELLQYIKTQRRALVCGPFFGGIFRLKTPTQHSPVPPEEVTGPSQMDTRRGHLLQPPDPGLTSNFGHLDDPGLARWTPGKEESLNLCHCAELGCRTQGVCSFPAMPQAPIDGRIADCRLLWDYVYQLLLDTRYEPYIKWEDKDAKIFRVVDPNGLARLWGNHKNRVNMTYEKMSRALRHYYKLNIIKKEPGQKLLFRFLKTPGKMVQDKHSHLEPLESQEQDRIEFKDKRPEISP
Conditions: protein: recombinant; tags: N-terminal GST; dsDNA, one strand shown. Put shortly:
as §1

A further assay concerns the target T11, ELF5 (Homo sapiens, UniProt Q9UKW6-2 1-255).
T11 sequence: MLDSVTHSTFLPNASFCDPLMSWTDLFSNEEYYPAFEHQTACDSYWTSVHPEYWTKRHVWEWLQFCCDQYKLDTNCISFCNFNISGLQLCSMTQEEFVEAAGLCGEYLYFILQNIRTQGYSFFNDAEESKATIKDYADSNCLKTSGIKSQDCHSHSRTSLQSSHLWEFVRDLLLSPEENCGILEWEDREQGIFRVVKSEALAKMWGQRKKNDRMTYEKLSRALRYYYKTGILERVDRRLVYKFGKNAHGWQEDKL
Particulars: protein: recombinant; tags: N-terminal GST; dsDNA, one strand shown. In short, it runs like this:
as §1

A further assay addresses T12, ETV3 (Homo sapiens, UniProt P41162-2 1-143).
T12 sequence: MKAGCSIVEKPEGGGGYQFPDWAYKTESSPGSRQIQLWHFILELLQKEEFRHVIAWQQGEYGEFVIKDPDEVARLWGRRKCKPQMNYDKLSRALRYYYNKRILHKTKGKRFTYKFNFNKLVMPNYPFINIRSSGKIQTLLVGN
Particulars: protein: recombinant; tags: N-terminal GST; dsDNA, one strand shown. Put shortly: as §1

The target of the next assay is ETV6 (Homo sapiens, UniProt P41212 1-452). Particulars: protein: recombinant; tags: N-terminal GST; dsDNA, one strand shown. In short, it runs like this: as §1
Sequence of ETV6 (P41212 whole entry): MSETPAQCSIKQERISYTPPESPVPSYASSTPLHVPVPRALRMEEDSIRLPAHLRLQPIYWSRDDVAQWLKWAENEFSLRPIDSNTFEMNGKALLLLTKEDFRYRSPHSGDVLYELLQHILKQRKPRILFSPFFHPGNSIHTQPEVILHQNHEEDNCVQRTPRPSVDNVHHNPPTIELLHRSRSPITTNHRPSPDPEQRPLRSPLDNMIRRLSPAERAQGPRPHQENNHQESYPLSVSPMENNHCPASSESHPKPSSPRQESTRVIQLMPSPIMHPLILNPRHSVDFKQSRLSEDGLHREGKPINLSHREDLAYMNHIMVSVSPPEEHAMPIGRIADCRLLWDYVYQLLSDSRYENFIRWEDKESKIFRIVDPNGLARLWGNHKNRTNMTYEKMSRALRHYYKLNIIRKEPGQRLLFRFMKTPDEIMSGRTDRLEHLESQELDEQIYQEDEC

Sequence of ETV1 (P50549 whole entry): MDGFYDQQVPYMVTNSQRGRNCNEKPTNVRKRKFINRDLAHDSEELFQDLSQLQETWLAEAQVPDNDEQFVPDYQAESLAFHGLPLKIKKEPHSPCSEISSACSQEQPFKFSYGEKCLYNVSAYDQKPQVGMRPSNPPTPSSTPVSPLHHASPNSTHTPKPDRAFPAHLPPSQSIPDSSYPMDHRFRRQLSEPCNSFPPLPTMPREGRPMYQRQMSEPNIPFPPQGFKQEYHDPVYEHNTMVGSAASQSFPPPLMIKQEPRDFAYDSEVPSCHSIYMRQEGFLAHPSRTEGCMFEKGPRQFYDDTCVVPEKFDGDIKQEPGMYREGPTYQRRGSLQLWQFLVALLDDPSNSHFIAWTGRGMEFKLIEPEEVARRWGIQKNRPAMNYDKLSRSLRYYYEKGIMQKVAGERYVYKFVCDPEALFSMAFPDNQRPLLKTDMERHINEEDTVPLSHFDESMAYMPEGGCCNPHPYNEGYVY
Sequence of CRX (O43186 whole entry): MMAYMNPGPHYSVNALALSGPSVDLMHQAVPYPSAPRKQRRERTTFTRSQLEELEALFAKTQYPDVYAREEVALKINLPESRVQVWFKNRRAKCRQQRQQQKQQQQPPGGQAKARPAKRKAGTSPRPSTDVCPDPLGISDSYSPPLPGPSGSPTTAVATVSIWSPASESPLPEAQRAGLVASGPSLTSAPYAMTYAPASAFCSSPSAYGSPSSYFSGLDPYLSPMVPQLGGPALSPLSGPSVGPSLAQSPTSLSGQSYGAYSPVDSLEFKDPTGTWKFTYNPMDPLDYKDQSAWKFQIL

TATAAT: the binding signal is 1.16 fold enrichment (6-mer frequency, TF over GST control) with FEV; 1.17 fold enrichment (6-mer frequency, TF over GST control) with ETV5; 1.82 fold enrichment (6-mer frequency, TF over GST control) with HSF1; 1.1 fold enrichment (6-mer frequency, TF over GST control) with SPIC; 1.13 fold enrichment (6-mer frequency, TF over GST control) with ELF4; 1.25 fold enrichment (6-mer frequency, TF over GST control) with ELK4. Also, the binding signal was 1.3 fold enrichment (6-mer frequency, TF over GST control) with ETV2; 1.27 fold enrichment (6-mer frequency, TF over GST control) with ELF3; 2.69 fold enrichment (6-mer frequency, TF over GST control) in the assay with CRX; 1.15 fold enrichment (6-mer frequency, TF over GST control) with ETV1; 1.25 fold enrichment (6-mer frequency, TF over GST control) in the assay with ERF; 1.23 fold enrichment (6-mer frequency, TF over GST control) with ETV3L. The binding signal with ETS2 was 1.19 fold enrichment (6-mer frequency, TF over GST control); in the assay with SPDEF, 1.27 fold enrichment (6-mer frequency, TF over GST control); with ETV7, 1.17 fold enrichment (6-mer frequency, TF over GST control); in the assay with ELF5, 1.18 fold enrichment (6-mer frequency, TF over GST control); with ETV3, 1.19 fold enrichment (6-mer frequency, TF over GST control); in the assay with ETV6, 1.24 fold enrichment (6-mer frequency, TF over GST control).
